Measured values reported in the supplement of paper PMC3334620.
Over roughly 33,000 sequences, “E-score (-0.5 to 0.5)” has its median near -0.01; the highest 2% begin near 0.26. Only a selection was taken, and the highest values are over-represented in it overall.

Target: Ste12 (UniProt P13574)
Assay: PBM E-score (8-mer binding enrichment) (E-score (-0.5 to 0.5)); higher = stronger / more preferred TF binding
Conditions: protein concentration: 200 nM; construct: GST-DNA-binding domain
Method in brief: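 Each ungapped eight-base word and its reverse complement, pooled, received an E-score from the Universal PBM Analysis Suite. Underlying scans, normalised with masliner, recorded fluorescent anti-GST bound to GST-tagged yeast transcription factors. These were applied at about 100-200 nM to universal all-10-mer Agilent arrays double-stranded by primer extension.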

UniProt P13574, sequence (P13574 whole entry): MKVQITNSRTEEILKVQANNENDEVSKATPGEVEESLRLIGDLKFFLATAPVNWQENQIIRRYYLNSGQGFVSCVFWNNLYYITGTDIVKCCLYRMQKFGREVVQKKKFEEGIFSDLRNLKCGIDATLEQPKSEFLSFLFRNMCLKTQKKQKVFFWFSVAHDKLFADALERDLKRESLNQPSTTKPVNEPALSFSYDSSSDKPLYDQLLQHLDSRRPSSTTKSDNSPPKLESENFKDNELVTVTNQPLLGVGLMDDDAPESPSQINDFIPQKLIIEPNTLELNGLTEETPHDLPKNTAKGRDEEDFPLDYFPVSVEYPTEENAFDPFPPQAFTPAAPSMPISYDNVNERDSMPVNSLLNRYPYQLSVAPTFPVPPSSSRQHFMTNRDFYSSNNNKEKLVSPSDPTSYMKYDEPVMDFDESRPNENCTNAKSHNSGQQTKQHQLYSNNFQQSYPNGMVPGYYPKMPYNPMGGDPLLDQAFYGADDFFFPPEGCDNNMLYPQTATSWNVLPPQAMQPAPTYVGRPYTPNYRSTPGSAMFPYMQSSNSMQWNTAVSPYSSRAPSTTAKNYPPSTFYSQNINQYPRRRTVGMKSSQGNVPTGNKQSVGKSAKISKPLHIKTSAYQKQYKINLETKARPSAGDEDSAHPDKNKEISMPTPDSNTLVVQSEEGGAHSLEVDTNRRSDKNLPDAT

Row | Sequence | PBM E-score
1 | GGCCAAAA | 0.0718
2 | TATATGAA | 0.17
3 | TTTATAAA | 0.271
4 | GGTTTCAC | 0.386
5 | AGAAATTG | 0.209
6 | CAAATACC | 0.185
7 | GTCCGAAA | 0.211
8 | AGGGAGGA | -0.192
9 | GAAACGAA | 0.367
10 | GTTTGAGA | 0.311
11 | CAAAAACG | 0.177
12 | GATAAATA | 0.215
13 | GATGGGCA | -0.0542
14 | AAATTTAG | 0.169
15 | ACTAGAAT | 0.277
16 | AATCTCCA | -0.184
17 | GTTGAAAC | 0.399
18 | GATTTAAA | 0.113
19 | CTTTGCTA | 0.162
20 | CTCATTAA | 0.111
21 | GAAAAATC | 0.201
22 | GTGTCTCA | 0.338

Row | Sequence | PBM E-score
23 | CGATACAA | 0.0267
24 | ATGGAAAA | 0.186
25 | ATAAAAAC | 0.134
26 | ATATAAAA | 0.307
27 | AGTTGAGC | -0.152
28 | CTCAAGGA | -0.181
29 | TCCTAGCA | -0.0629
30 | AGTTTCAC | 0.338
31 | GTTCGCTA | -0.0318
32 | ATTAAATA | 0.292
33 | CCGCAAGC | -0.226
34 | GATAAAGA | 0.0926
35 | GAGTTGTA | -0.0493
36 | CAGTTTAC | -0.053
37 | ATATTAAG | 0.109
38 | AAACAACC | 0.277
39 | CCTTTCAA | -0.0319
40 | CCATATCC | 0.0086
41 | GAGTTTGA | 0.0997
42 | GGCCGACC | -0.123
43 | CGATGAAC | 0.124
44 | ATGATACA | 0.294

Row | Sequence | PBM E-score
45 | ATAGCAAA | 0.0867
46 | GTAGCCAC | -0.27
47 | GGCACTTA | -0.157
48 | ACTACTCA | -0.0467
49 | TCATACCA | -0.0469
50 | TGTCACAA | 0.3
51 | CACTATTC | 0.0168
52 | CAAACCCA | 0.262
53 | AAACGCGT | 0.255
54 | CTAAAAAC | 0.023
55 | ACGCCACG | -0.182
56 | GTTTAAAA | 0.3
57 | GCCGCAGC | 0.00254
58 | CAAACGTA | -0.052
59 | AACATAAA | 0.249
60 | CAAGAAAA | 0.24
61 | CCAAACAA | 0.125
62 | TAGCTGGA | -0.0515
63 | CTTTGACA | -0.0728
64 | AATTTATC | 0.281
65 | ATAATTAC | 0.131
66 | ATTAAACG | 0.155

Row | Sequence | PBM E-score
67 | GGGGCTAC | -0.0752
68 | CGTTAAAG | 0.0915
69 | TCTGAAAA | 0.12
70 | CCAACGCG | -0.107
71 | GCCCCCAA | -0.0804
72 | ACTAATAG | 0.0525
73 | TACCAGAA | 0.253
74 | AGATACAA | 0.135
75 | ACAAGCAA | -0.00365
76 | GCCTGTTA | 0.00489
77 | AAACAAAC | 0.263
78 | GGACCCGA | -0.0164
79 | ACCTCCCA | -0.187
80 | GGTTTTAA | 0.298
81 | CCGCCCCA | 0.417
82 | ACAACTCG | 0.0864
83 | ATAAAGAC | -0.0448
84 | CCGACACA | -0.0323
85 | GCAATCCC | 0.0206
86 | ACTATTGG | -0.0275
87 | AGGGCTCC | -0.236
88 | GCCTATTA | 0.0234

Row | Sequence | PBM E-score
89 | CATTTCAC | 0.099
90 | ATTAATTG | 0.237
91 | AAATTTAC | 0.197
92 | CTAACGCA | -0.0702
93 | CCTGAAAA | 0.0508
94 | ATTAAAGC | 0.0638
95 | CGCGGCGA | 0.126
96 | GAAACGCA | 0.323
97 | ACCCGTCC | -0.0354
98 | TAAAAGCA | 0.172
99 | CACGTTTA | -0.00355
100 | CGCCAACA | -0.0261
101 | CAGGGTTC | -0.0459
102 | CAACCATC | 0.109
103 | TTATGCAA | 0.0901
104 | CTCGACTA | 0.0414
105 | CAAACTTC | 0.124
106 | CGCTGAGC | -0.154
107 | AGTTAAAA | 0.286
108 | CAATACCC | -0.00702
109 | ACTAAGAG | -0.0255
110 | ACGCTGAC | -0.194
